# Read-outs that look alike come from different tables or passages of the source.
# Experiments:
# MARK3 = settings: read-out: apparent Kd, n = 1
# MARK4 = settings: read-out: apparent Kd, n = 1
# [1] = compound concentrations:100 nM and 1000 nM (sheet 'Lestaurtinib' of Supplementary Table 1),run:Lestaurtinib_02473_R3,Plate:MR010
# [2] = compound concentrations:100 nM and 1000 nM (sheet 'Lestaurtinib' of Supplementary Table 1),run:Lestaurtinib_02482_R2,Plate:MR011
# [3] = compound concentrations:100 nM and 1000 nM (sheet 'Lestaurtinib' of Supplementary Table 1),run:Lestaurtinib_02482_R3,Plate:MR011
# [4] = compound concentrations:100 nM and 1000 nM (sheet 'Lestaurtinib' of Supplementary Table 1),run:Lestaurtinib_02487_R1,Plate:MR012
# [5] = compound concentrations:100 nM and 1000 nM (sheet 'Lestaurtinib' of Supplementary Table 1),run:Lestaurtinib_02487_R2,Plate:MR012
# [6] = compound concentrations:100 nM and 1000 nM (sheet 'Lestaurtinib' of Supplementary Table 1),run:Lestaurtinib_02496_R2,Plate:MR013
# [7] = compound concentrations:100 nM and 1000 nM (sheet 'Lestaurtinib' of Supplementary Table 1),run:Lestaurtinib_02496_R3,Plate:MR013
# [8] = compound concentrations:100 nM and 1000 nM (sheet 'Lestaurtinib' of Supplementary Table 1),run:Lestaurtinib_02566_R1,Plate:MR014
# [9] = compound concentrations:100 nM and 1000 nM (sheet 'Lestaurtinib' of Supplementary Table 1),run:Lestaurtinib_02572_R1,Plate:MR015
# [10] = compound concentrations:100 nM and 1000 nM (sheet 'Lestaurtinib' of Supplementary Table 1),run:Lestaurtinib_02577_R1,Plate:MR016
# [11] = compound concentrations:100 nM and 1000 nM (sheet 'Lestaurtinib' of Supplementary Table 1),run:Lestaurtinib_02577_R3,Plate:MR016
# [12] = compound concentrations:100 nM and 1000 nM (sheet 'Lestaurtinib' of Supplementary Table 1),run:Lestaurtinib_02584_R3,Plate:MR017
# [13] = compound concentrations:100 nM and 1000 nM (sheet 'Lestaurtinib' of Supplementary Table 1),run:Lestaurtinib_02606_R3,Plate:MR019
# [14] = compound concentrations:100 nM and 1000 nM (sheet 'Lestaurtinib' of Supplementary Table 1),run:Lestaurtinib_02624_R2,Plate:MR020
substance,measurement,setting,value
Lestaurtinib,potency estimated from few doses,"MARK3; compound concentrations:100 nM and 1000 nM (sheet 'Lestaurtinib' of Supplementary Table 1),run:Lestaurtinib_02443_R3,Plate:MR009",217 nM
same,potency estimated from few doses,MARK3; [1],98.5 nM
same,potency estimated from few doses,MARK3; [2],158 nM
same,potency estimated from few doses,MARK3; [3],140 nM
same,potency estimated from few doses,MARK3; [4],153 nM
same,potency estimated from few doses,MARK3; [5],200 nM
same,potency estimated from few doses,"MARK3; compound concentrations:100 nM and 1000 nM (sheet 'Lestaurtinib' of Supplementary Table 1),run:Lestaurtinib_02487_R3,Plate:MR012",172 nM
same,potency estimated from few doses,MARK3; [6],153 nM
same,potency estimated from few doses,MARK3; [7],146 nM
same,potency estimated from few doses,MARK3; [8],140 nM
same,potency estimated from few doses,MARK3; [9],140 nM
same,potency estimated from few doses,"MARK3; compound concentrations:100 nM and 1000 nM (sheet 'Lestaurtinib' of Supplementary Table 1),run:Lestaurtinib_02572_R2,Plate:MR015",162 nM
same,potency estimated from few doses,MARK3; [10],158 nM
same,potency estimated from few doses,"MARK3; compound concentrations:100 nM and 1000 nM (sheet 'Lestaurtinib' of Supplementary Table 1),run:Lestaurtinib_02577_R2,Plate:MR016",224 nM
same,potency estimated from few doses,MARK3; [11],259 nM
same,potency estimated from few doses,MARK3; [12],211 nM
same,potency estimated from few doses,"MARK3; compound concentrations:100 nM and 1000 nM (sheet 'Lestaurtinib' of Supplementary Table 1),run:Lestaurtinib_02601_R2,Plate:MR018",184 nM
same,potency estimated from few doses,"MARK3; compound concentrations:100 nM and 1000 nM (sheet 'Lestaurtinib' of Supplementary Table 1),run:Lestaurtinib_02606_R2,Plate:MR019",131 nM
same,potency estimated from few doses,MARK3; [13],162 nM
same,potency estimated from few doses,"MARK3; compound concentrations:100 nM and 1000 nM (sheet 'Lestaurtinib' of Supplementary Table 1),run:Lestaurtinib_02624_R1,Plate:MR020",146 nM
same,potency estimated from few doses,MARK3; [14],143 nM
same,potency estimated from few doses,"MARK3; compound concentrations:100 nM and 1000 nM (sheet 'Lestaurtinib' of Supplementary Table 1),run:Lestaurtinib_02724_R1,Plate:MR021",157 nM
same,potency estimated from few doses,"MARK3; compound concentrations:100 nM and 1000 nM (sheet 'Lestaurtinib' of Supplementary Table 1),run:Lestaurtinib_02724_R2,Plate:MR021",180 nM
same,potency estimated from few doses,"MARK3; compound concentrations:100 nM and 1000 nM (sheet 'Lestaurtinib' of Supplementary Table 1),run:Lestaurtinib_02724_R3,Plate:MR021",163 nM
same,potency estimated from few doses,"MARK3; compound concentrations:100 nM and 1000 nM (sheet 'Lestaurtinib' of Supplementary Table 1),run:Lestaurtinib_02752_R3,Plate:MR025",189 nM
same,potency estimated from few doses,"MARK3; compound concentrations:100 nM and 1000 nM (sheet 'Lestaurtinib' of Supplementary Table 1),run:Lestaurtinib_02765_R3,Plate:MR026",143 nM
same,potency estimated from few doses,"MARK3; compound concentrations:100 nM and 1000 nM (sheet 'Lestaurtinib' of Supplementary Table 1),run:Lestaurtinib_02766_R3,Plate:MR027",137 nM
same,potency estimated from few doses,"MARK3; compound concentrations:100 nM and 1000 nM (sheet 'Lestaurtinib' of Supplementary Table 1),run:Lestaurtinib_02768_R3,Plate:MR028",136 nM
same,potency estimated from few doses,"MARK3; compound concentrations:100 nM and 1000 nM (sheet 'Lestaurtinib' of Supplementary Table 1),run:Lestaurtinib_02795_R1,Plate:MR022",154 nM
same,potency estimated from few doses,"MARK3; compound concentrations:100 nM and 1000 nM (sheet 'Lestaurtinib' of Supplementary Table 1),run:Lestaurtinib_02795_R2,Plate:MR022",141 nM
same,potency estimated from few doses,"MARK3; compound concentrations:100 nM and 1000 nM (sheet 'Lestaurtinib' of Supplementary Table 1),run:Lestaurtinib_02795_R3,Plate:MR022",268 nM
same,potency estimated from few doses,"MARK3; compound concentrations:100 nM and 1000 nM (sheet 'Lestaurtinib' of Supplementary Table 1),run:Lestaurtinib_02896_R1,Plate:MR030",142 nM
same,potency estimated from few doses,"MARK3; compound concentrations:100 nM and 1000 nM (sheet 'Lestaurtinib' of Supplementary Table 1),run:Lestaurtinib_02896_R3,Plate:MR030",159 nM
same,potency estimated from few doses,"MARK3; compound concentrations:100 nM and 1000 nM (sheet 'Lestaurtinib' of Supplementary Table 1),run:Lestaurtinib_03172_R1,Plate:MR031",161 nM
same,potency estimated from few doses,"MARK3; compound concentrations:100 nM and 1000 nM (sheet 'Lestaurtinib' of Supplementary Table 1),run:Lestaurtinib_03172_R2,Plate:MR031",207 nM
same,potency estimated from few doses,"MARK3; compound concentrations:100 nM and 1000 nM (sheet 'Lestaurtinib' of Supplementary Table 1),run:Lestaurtinib_03172_R3,Plate:MR031",146 nM
same,potency estimated from few doses,"MARK3; compound concentrations:100 nM and 1000 nM (sheet 'Lestaurtinib' of Supplementary Table 1),run:Lestaurtinib_03260_R1,Plate:MR033",381 nM
same,potency estimated from few doses,"MARK3; compound concentrations:100 nM and 1000 nM (sheet 'Lestaurtinib' of Supplementary Table 1),run:Lestaurtinib_03260_R2,Plate:MR033",379 nM
same,potency estimated from few doses,"MARK3; compound concentrations:100 nM and 1000 nM (sheet 'Lestaurtinib' of Supplementary Table 1),run:Lestaurtinib_03260_R3,Plate:MR033",184 nM
same,potency estimated from few doses,"MARK4; compound concentrations:100 nM and 1000 nM (sheet 'Lestaurtinib' of Supplementary Table 1),run:Lestaurtinib_02339_R2,Plate:MR001",165 nM
same,potency estimated from few doses,"MARK4; compound concentrations:100 nM and 1000 nM (sheet 'Lestaurtinib' of Supplementary Table 1),run:Lestaurtinib_02339_R3,Plate:MR001",385 nM
same,potency estimated from few doses,"MARK4; compound concentrations:100 nM and 1000 nM (sheet 'Lestaurtinib' of Supplementary Table 1),run:Lestaurtinib_02364_R1,Plate:MR002",73 nM
same,potency estimated from few doses,"MARK4; compound concentrations:100 nM and 1000 nM (sheet 'Lestaurtinib' of Supplementary Table 1),run:Lestaurtinib_02367_R2,Plate:MR003",79.7 nM
same,potency estimated from few doses,"MARK4; compound concentrations:100 nM and 1000 nM (sheet 'Lestaurtinib' of Supplementary Table 1),run:Lestaurtinib_02367_R3,Plate:MR003",85.1 nM
same,potency estimated from few doses,"MARK4; compound concentrations:100 nM and 1000 nM (sheet 'Lestaurtinib' of Supplementary Table 1),run:Lestaurtinib_02381_R3,Plate:MR004",209 nM
same,potency estimated from few doses,"MARK4; compound concentrations:100 nM and 1000 nM (sheet 'Lestaurtinib' of Supplementary Table 1),run:Lestaurtinib_02422_R1,Plate:MR006",74.8 nM
same,potency estimated from few doses,"MARK4; compound concentrations:100 nM and 1000 nM (sheet 'Lestaurtinib' of Supplementary Table 1),run:Lestaurtinib_02422_R3,Plate:MR006",86.4 nM
same,potency estimated from few doses,"MARK4; compound concentrations:100 nM and 1000 nM (sheet 'Lestaurtinib' of Supplementary Table 1),run:Lestaurtinib_02437_R1,Plate:MR007",974 nM
same,potency estimated from few doses,"MARK4; compound concentrations:100 nM and 1000 nM (sheet 'Lestaurtinib' of Supplementary Table 1),run:Lestaurtinib_02438_R3,Plate:MR008",83.1 nM
same,potency estimated from few doses,"MARK4; compound concentrations:100 nM and 1000 nM (sheet 'Lestaurtinib' of Supplementary Table 1),run:Lestaurtinib_02443_R2,Plate:MR009",93.4 nM
same,potency estimated from few doses,"MARK4; compound concentrations:100 nM and 1000 nM (sheet 'Lestaurtinib' of Supplementary Table 1),run:Lestaurtinib_02473_R1,Plate:MR010",84.5 nM
same,potency estimated from few doses,MARK4; [1],59.7 nM
same,potency estimated from few doses,MARK4; [2],86.4 nM
same,potency estimated from few doses,MARK4; [3],83.9 nM
same,potency estimated from few doses,MARK4; [4],703 nM
same,potency estimated from few doses,MARK4; [5],162 nM
same,potency estimated from few doses,MARK4; [6],83.9 nM
same,potency estimated from few doses,MARK4; [7],668 nM
same,potency estimated from few doses,MARK4; [8],708 nM
same,potency estimated from few doses,"MARK4; compound concentrations:100 nM and 1000 nM (sheet 'Lestaurtinib' of Supplementary Table 1),run:Lestaurtinib_02566_R2,Plate:MR014",36.8 nM
same,potency estimated from few doses,"MARK4; compound concentrations:100 nM and 1000 nM (sheet 'Lestaurtinib' of Supplementary Table 1),run:Lestaurtinib_02566_R3,Plate:MR014",497 nM
same,potency estimated from few doses,MARK4; [9],115 nM
same,potency estimated from few doses,MARK4; [10],141 nM
same,potency estimated from few doses,MARK4; [11],199 nM
same,potency estimated from few doses,"MARK4; compound concentrations:100 nM and 1000 nM (sheet 'Lestaurtinib' of Supplementary Table 1),run:Lestaurtinib_02584_R1,Plate:MR017",85.5 nM
same,potency estimated from few doses,"MARK4; compound concentrations:100 nM and 1000 nM (sheet 'Lestaurtinib' of Supplementary Table 1),run:Lestaurtinib_02584_R2,Plate:MR017",74.7 nM
same,potency estimated from few doses,MARK4; [12],80.1 nM
same,potency estimated from few doses,"MARK4; compound concentrations:100 nM and 1000 nM (sheet 'Lestaurtinib' of Supplementary Table 1),run:Lestaurtinib_02601_R1,Plate:MR018",90.9 nM
same,potency estimated from few doses,"MARK4; compound concentrations:100 nM and 1000 nM (sheet 'Lestaurtinib' of Supplementary Table 1),run:Lestaurtinib_02601_R3,Plate:MR018",93.4 nM
same,potency estimated from few doses,MARK4; [13],115 nM
same,potency estimated from few doses,MARK4; [14],84.3 nM
same,potency estimated from few doses,"MARK4; compound concentrations:100 nM and 1000 nM (sheet 'Lestaurtinib' of Supplementary Table 1),run:Lestaurtinib_02624_R3,Plate:MR020",78.4 nM
